# From PubChem BioAssay (Tox21)
# “And” between values parts separate entries of the source, which are not always exact repeats. Identical values can stand only once. Results filed as inconclusive are left out. A number with no mark means an inactive call. The source made the active and inactive calls. The call rests on the fitted dose curve; in most records, active means well fitted cell-killing curve with a large enough effect in the repeat runs; inconclusive means weak or mixed curves; inactive means no such curve, though single readings can be large or run the other way.
# Experiment: qHTS assay for identifying genotoxic compounds that show differential cytotoxicity against isogenic chicken DT40 cell lines with known DNA damage response pathways - Rad54/Ku70 mutant cell line (AID 743015); further: nearly all actives have a fitted effect of over 60% in size
# Conditions: DT40 Rad54/Ku70 mutant viability, CellTiter-Glo, 40 h; series mostly up to 66.8 µM
# Text: National Center for Advancing Translational Sciences [NCATS]
# NIH Chemical Genomics Center [NCGC]
# U.S. Environmental Protection Agency [EPA]
# National Institutes of Environmental Health Sciences [NIEHS]
# National Toxicology Program [NTP]
# U.S. Food and Drug Administration [FDA]
# DNA repair pathways play a critical role in cellular homeostasis by repairing DNA damage induced by endogenous processes and xenobiotics. Isogenic chicken DT40 cell lines deficient in different DNA repair pathways can be used to identify genotoxic compounds and aid in characterizing the nature of the DNA damage induced. Two DNA repair-deficient cell lines with disrupted genes, Rad54/Ku70 or Rev3, were used to screen the Tox21 10K compound library. Possible genotoxicity was based on the presence of a significant increase in cytotoxicity in one or more of the DNA repair-deficient cell lines compared to that observed in the parental DNA repair-proficient cell line. CellTiter Glo viability assay (Promega, Madison, WI) was used to measure cell viability in these cells after compound treatment. This assay includes the data from the Rad54/Ku70 mutant cell line.
# Tox21 Assay Protocol Summary:
# 300 DT40 mutant cells in 5 uL/well were dispensed into white, solid-bottom 1536-well plates using a Multidrop Combi (ThermoFisher Scientific, Waltham, MA) dispenser. After the assay plates were incubated at 37 C/5% CO2 for approximately 0.5 hour, 23 nL of compounds dissolved in DMSO, positive controls or DMSO only was transferred into the assay plate by a pintool work station (Kalypsys, San Diego, CA). The assay plates were incubated at 37 C/5% CO2 for 40 hours. After 5 uL per well of CellTiter-Glo reagent was added into each well of the assay plates, the plates were incubated for 30 min at room temperature and the luminescence intensity of the plates was measured using a ViewLux (PerkinElmer, Shelton, CT) plate reader.
# On the % scale 0 is the no-effect control and ±100 the full control effect; potency means the concentration at half of the fitted maximal effect.
Structure (SMILES),Potency,"activity change, negative = cytotoxicity"
COC(=O)C1=C(C)NC(COC(N)=O)=C(C(=O)OC(C)C)C1c1cccc(Cl)c1Cl (stereo not given),23.7 µM (active),–
CCOc1ccc(N=Nc2ccc(/C=C/c3ccc(N=Nc4ccc(OCC)cc4)cc3S(=O)(=O)O)c(S(=O)(=O)O)c2)cc1,inactive,–
Cc1ccc(N=Nc2c(O)c(C(=O)O)cc3ccccc23)c(S(=O)(=O)O)c1,13.3 µM (active),–
CN(C)C(=O)NC1(c2ccccc2)CCN(CC[C@@]2(c3ccc(F)c(F)c3)CN(C(=O)c3ccccc3)CCO2)CC1,28.4 µM (active),–
CC[N+]1(CC)CCC(=C(c2ccccc2)c2ccccc2)C1C (stereo not given),13.3 µM (active),–
Cc1cc(C(=O)O)ccc1[N+](=O)[O-],inactive,–
CCCCCCCC#N,inactive,–
CC(CC=O)c1ccccc1 (stereo not given),inactive,–
COS(=O)(=O)C(F)(F)F,inactive,–
S=C([S-])NCCNC(=S)[S-].[Mn+2],61.1 µM (active),–
CCN(CC)CCNc1ccc(CNC=O)c2sc3ccc(OC)cc3c(=O)c12,0.969 µM (active),–
CN(C)c1ccc(CCO)cc1,inactive,–
O=[N+]([O-])c1ccc2[nH]ncc2c1,inactive,–
COCC(C)OC(C)=O (stereo not given),inactive,–
C=C1C(=C/C=C2\CCC[C@]3(C)[C@@H]([C@H](C)/C=C/[C@@H](O)C4CC4)CC[C@@H]23)C[C@@H](O)C[C@@H]1O,13.3 µM (active),–
CN1CCC(N(Cc2cccs2)c2ccccc2)CC1,10.6 µM (active),–
Nc1c(CC(=O)O)cccc1C(=O)c1ccc(Br)cc1,inactive,–
NC(N)=NCCC[C@H](N)C(=O)O,inactive,–
O=[N+]([O-])c1cccc(S(=O)(=O)O)c1,inactive,–
NCC(=O)CCC(=O)O,inactive,–

Structure (SMILES),Potency,"activity change, negative = cytotoxicity"
CCCCCCCCCCO[C@@H]1O[C@H](CO)[C@@H](O)[C@H](O)[C@H]1O,61.1 µM (active),–
C=CC(=O)OCCOCCOCCOCCOC(=O)C=C,12.3 µM (active) and 9.6 µM (active),–
Cc1cccc(Nc2ccccc2)c1,48.6 µM (active),–
CCC(=O)O[C@]1(C(=O)CCl)[C@@H](C)C[C@H]2[C@@H]3CCC4=CC(=O)C=C[C@]4(C)[C@@]3(F)[C@@H](O)C[C@@]21C,29.8 µM (active),–
CC(C)=CCC/C(C)=C/CC/C(C)=C/CO,30.6 µM (active),–
COc1ccc(S(=O)(=O)N2C(=O)[C@@](c3ccccc3OC)(N3C[C@H](O)C[C@H]3C(=O)N(C)C)c3cc(Cl)ccc32)c(OC)c1,48.6 µM (active),–
CC(C)(CO)[N+](=O)[O-],inactive,–
COc1cc(C(=O)OCCCN2CCCN(CCCOC(=O)c3cc(OC)c(OC)c(OC)c3)CC2)cc(OC)c1OC,8.41 µM (active),–
CCCCCCCC/C=C\CCCCCCCC(=O)OCC,inactive,–
C=C(C)C(=O)OCCO,inactive,–
O=S(=O)(Oc1ccc(Cl)cc1)c1ccccc1,54.5 µM (active),–
CN1CCC(=C2c3ccccc3Sc3ccccc32)CC1,8.41 µM (active),–
Nc1cccc([N+](=O)[O-])c1,inactive,–
C[C@@H](c1ncncc1F)C(O)(Cn1cncn1)c1ccc(F)cc1F (stereo not given in full),inactive,–
O=C(O)CNCC(=O)O,–,1.1% [at 8.55 µM]
CC[N+](C)(CC)CCOC(=O)C(O)(c1ccccc1)C1CCCCC1 (stereo not given),inactive,–
CCCOC(C(=O)OC1CCN(C)CC1)(c1ccccc1)c1ccccc1,11.9 µM (active),–
CCCCC,inactive,–
O=C(c1ccc(F)cc1)C1CCN(CCn2c(=S)[nH]c3ccccc3c2=O)CC1,6.68 µM (active),–
CCCCC(CC)CN1C(=O)C2C3C=CC(C3)C2C1=O (stereo not given),43.3 µM (active),–
